The panel holds about 83,000 compounds, 20% with a hit somewhere; the sample as a whole holds those more often.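 Compound tested at a single concentration for 48 hours in 96-well plates; a percent growth value below 10 was scored as active.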 Unmarked numbers belong to inactive results. Activity calls are given as the source filed them.
Tested on: SNB-19 CNS
Assay: NCI-60 one-dose screen, 48 h (100 = growth as untreated, 0 = no growth, -100 = all killed)
Details: 10 µM unless noted

Question: C=CC(=O)N1CCC(Oc2cc3c(Nc4ccc(Cl)c(Cl)c4F)ncnc3cc2OC)CC1 was tested. Which growth did it give?
Answer: The growth was 32.4%.

Question: Which growth does the source give for FC(F)(F)c1ccc(CNc2ccc(Cc3c[nH]c4ncc(Cl)cc34)cn2)cn1 here?
Answer: The growth was 37%.

Question: Which growth does the source give for O=S1(=O)OC(c2cc(Cl)c(O)c(Br)c2)(c2cc(Cl)c(O)c(Br)c2)c2ccccc21 here?
Answer: Its growth is 102%.

Question: Which growth does the source give for CC(C)(C)OC(=O)N1CCC(O)[C@@H](O[Si](c2ccccc2)(c2ccccc2)C(C)(C)C)[C@H]1/C=C/c1ccccc1 (stereo partly specified) here?
Answer: The growth was 58.5%.

Question: How did the growth turn out when Cc1cn(-c2cc(NC(=O)c3ccc(C)c(Nc4nccc(-c5cccnc5)n4)c3)cc(C(F)(F)F)c2)cn1 was run?
Answer: The growth was 69.9%.

Question: Cc1cnc(Nc2ccc(OCCN3CCCC3)cc2)nc1Nc1cccc(S(=O)(=O)NC(C)(C)C)c1 was tested. Which growth did it give?
Answer: Its growth is 21.3%.

Question: With Cc1cccc(C)c1N1C(c2ccccc2)=NNC12C=CC(=O)c1c(O)cccc12 (stereo unspecified) as the compound, how does the growth read?
Answer: Its growth is 69.7%.

Question: Which growth does the source give for C=CC(=O)Nc1cccc(Nc2nc(Nc3ccc(N4CCN(C(C)=O)CC4)cc3OC)ncc2C(F)(F)F)c1 here?
Answer: The growth was 39.6%.

Question: Which growth does the source give for COc1ccc(/C(C)=C(\c2ccc(Cl)cc2)c2ccc(OCCN3CCCCCC3)cc2)cc1 here?
Answer: The growth was 64.7%.

Question: With Cc1cc(C(=O)Nc2cc(Oc3ccc4nc(NC(=O)C5CC5)cn4n3)ccc2C)n(C)n1 as the compound, how does the growth read?
Answer: Its growth is 33.5%.

Question: With CO[C@H](C(=O)N[C@@H](CCCCNC(=O)OCc1ccccc1)C(=O)OC(C)(C)C)[C@@H]1Cc2cc3cc(OC4CC(OC5CC(O)C(O)C(C)O5)C(O)C(C)O4)c(C)c(O)c3c(O)c2C(=O)[C@H]1OC1CC(OC2CC(OC3CC(C)(O)C(O)C(C)O3)C(O)C(C)O2)C(O)C(C)O1 (stereo partly specified) as the compound, how does the growth read?
Answer: The growth was -51.6% (active).

Question: For CCN(CCCOc1ccc2c(Nc3cc(CC(=O)Nc4cccc(F)c4)[nH]n3)ncnc2c1)CCOP(=O)(O)O, which growth is on record?
Answer: The growth was 71.1%.

Question: CC/C=C\C[C@H]1C/C=C2/C(=O)C=C[C@@H]2C/C=C\CCCC(=O)O1 was tested. Which growth did it give?
Answer: Its growth is 12.6%.

Question: For Cc1cn(-c2cc(NC(=O)c3ccc(C)c(Nc4nccc(-c5cnccn5)n4)c3)cc(C(F)(F)F)c2)cn1, which growth is on record?
Answer: The growth was 74.5%.

Question: COc1cc2ncnc3c2cc1OCCCCCN(C)Cc1ccc(Br)cc1N3 was tested. Which growth did it give?
Answer: Its growth is 88.4%.

Question: With C[C@@]1(C(=O)Nc2ccc(F)nc2)CCCN1c1nc(Nc2cc(C3CC3)[nH]n2)c2cccn2n1 as the compound, how does the growth read?
Answer: The growth was 55.2%.

Question: With C[C@]12O[C@H](C[C@]1(O)CO)n1c3ccccc3c3c4c(c5c6ccccc6n2c5c31)CNC4=O as the compound, how does the growth read?
Answer: Its growth is -20.6% (active).

Question: CCN1CCN(CCCN(C[C@H]2Cc3ccccc3CN2)[C@H]2CCCc3cccnc32)CC1 was tested. Which growth did it give?
Answer: Its growth is 84.9%.

Question: With COCc1c(-c2ccc(NC(=O)Nc3cc(C(F)(F)F)ccc3F)c(F)c2)c2c(N)ncnn2c1CN1CCOCC1 as the compound, how does the growth read?
Answer: Its growth is -14.9% (active).

Question: COc1cc2cc(NCc3ccc(F)cc3)nc(C)c2cc1OC was tested. Which growth did it give?
Answer: Its growth is 43.8%.

Question: Which growth does the source give for CC(=O)C1=C(C)NC(SCc2nnc(-c3ccc(C)cc3)o2)=NC1c1ccc(F)cc1 (stereo unspecified) here?
Answer: The growth was 94.1%.

Question: N#CC[C@H](C1CCCC1)n1cc(-c2ncnc3[nH]ccc23)cn1 was tested. Which growth did it give?
Answer: The growth was 90.7%.

Question: How did the growth turn out when Cc1ccc(-[n+]2c3cc(N)c(C)cc3nc3cc(C)c(Nc4ccccc4)cc32)cc1 was run?
Answer: Its growth is -82.3% (active).

Question: COc1cc2cc(NCc3ccc(Cl)cc3)nc(C)c2cc1OC was tested. Which growth did it give?
Answer: Its growth is 42.6%.

Question: Which growth does the source give for CC(=O)c1cnc2ccc(-c3cc(Cl)c(O)c(Cl)c3)nc2c1NC1CCC(CN(C)C)CC1 (stereo unspecified) here?
Answer: The growth was 5.41% [2.5 µM] (active).

Question: With CCN(CC)c1cc2oc3cc(N)cc(=N)c-3nc2cc1C as the compound, how does the growth read?
Answer: The growth was 69.7%.

Question: Which growth does the source give for CO[C@H]1C[C@@H]2CC[C@@H](C)[C@@](O)(O2)C(=O)C(=O)N2CCCC[C@H]2C(=O)O[C@H]([C@H](C)C[C@@H]2CC[C@@H](O)[C@H](OC)C2)CC(=O)[C@H](C)/C=C(\C)[C@@H](O)[C@@H](OC)C(=O)[C@H](C)C[C@H](C)\C=C/C=C/C=C/1C here?
Answer: The growth was 39.4%.

Question: For COc1cccc(NC(=O)Nc2ccc(Nc3ncnc4sc5c(c34)CCN(C(=O)CCl)C5)cc2)c1, which growth is on record?
Answer: The growth was 102%.

Question: With CCN(CC)CCNC(=O)c1c(C)[nH]c(/C=C2\C(=O)Nc3ccc(F)cc32)c1C as the compound, how does the growth read?
Answer: The growth was 9.51% (active).

Question: Which growth does the source give for CO[C@@H](C)Cn1c(=O)n(C)c2cnc3ccc(-c4cncc(C(C)(C)O)c4)cc3c21 here?
Answer: Its growth is 8.17% (active).

Question: Which growth does the source give for Cc1c(N)ccc(-c2ccc(N)c(C)c2S(=O)(=O)O)c1S(=O)(=O)O here?
Answer: The growth was 112%.

From PubChem BioAssay (NCI)
